# From PubChem
# Hits are enriched below; roughly 1.7% of the tested compounds scored in any of these assays.
# KCNH2 3.1 block – blocks the human KCNH2 3.1 channel isoform. 340,000 compounds, 0.95% hits. U2OS KCNH2 3.1, thallium flux FluxOr; hits give low values. activity change, % (tested at about 1.8 µM);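 active = maximum activity change below -70%; inconclusive = maximum activity change from -70% to -50%; inactive = maximum activity change above -50%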;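 note: thallium influx rate constant from kinetic fluorescence after stimulation buffer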
#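 Channel expression came from 3.1 mutant virus (1.77 x 10^8 /mL) applied to suspended U2OS cells for 4 h. Flux was tracked with FluxOr dye plus Red40 quencher, and kinetic rate constants normalized to controls.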
# Coupling enz – coupling enzyme interference in Giardia aldolase counter-screen; coupling enzyme system counterscreen, AmpLite Red fluorescence; activity change, negative = inhibition, % at 58.2 µM, hits read low; 290,000 compounds, 0.67% hits; AID 2472; in the data active = activity change below about -30%
#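 Compounds tested against the coupling enzymes alone at 57.5 uM final; readout was AmpLite Red fluorescence (525/598 nm) after 20 min at RT.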
# USP1-UAF1 inh – blocks the human USP1/UAF1 deubiquitinase complex | O94782 | recombinant USP1/UAF1, Ub-Rhodamine cleavage fluorescence | Potency, µM (titrated, usually from 57.1 µM), for the others: at the highest dose activity change, negative = inhibition, usual class: inhibitors | 390,000 compounds, 0.23% hits | AID 743255; active = well fitted inhibition curve with a large enough effect; inconclusive = small, poorly fitted or top-dose-only effect; inactive = no such curve, though single readings can be large or run the other way; note: potency is the fitted concentration of half-maximal effect; nearly all actives have a fitted effect of over 60% in size
#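 USP1/UAF1 complex at 1 nM was preincubated with compound for 15 min at room temperature, then Ub-Rho substrate (150nM final) was added. Fluorescence (480/540 nm) was read kinetically, 6 reads every 60 seconds.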
# Giardia kill – kills Giardia lamblia; Giardia lamblia trophozoite viability; AID 540267; activity change, % at 7.66 µM, hits read low; 340,000 compounds, 0.15% hits; in the data active = activity change below about -80%; inconclusive = between about -30% and that limit;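 note: parasites exposed to compound for two days anaerobically before the ATP read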
#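 Each well holds 100 Giardia trophozoites and compound. After two days (48 hrs) at 37 deg C in anaerobic conditions, ATP is quantified by luminescence.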
# KCNH2 WT inh – inhibitors of human wildtype KCNH2 potassium channel; activity change, % at 1.84 µM; U2OS, BacMam KCNH2, thallium flux FluxOr; hits give low values; 340,000 compounds, 0.37% hits; AID 720551;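 active = maximum activity change below -70%; inconclusive = maximum activity change between -70% and -50%; inactive = maximum activity change above -50%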
#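 U2OS cells were transduced with wild-type KCNH2 virus (2.03 x 10^8 / mL) for 4 h at room temperature, then cultured overnight at 37 C. Thallium flux was read with FluxOr dye. Rate constants were normalized to DMSO controls.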
# * = called active by the depositor; u = inconclusive; x = no result given. % is set by controls: 0 for no effect and ±100 for the full control effect.
SMILES,KCNH2 3.1 block,Coupling enz,USP1-UAF1 inh,Giardia kill,KCNH2 WT inh
CCOc1ccc(CN2CCN(Cc3cccn3-c3nccs3)CC2CCO)cc1 (configuration not stated),-113.5*,1.9,-6.8%,-9.7,-134.0*
CCOc1cccc(C2c3c(oc4ccc(F)cc4c3=O)C(=O)N2CCOC)c1 (configuration not stated),x,x,7.3%,x,x
OCCC1CN(Cc2ccc(F)cc2Cl)CCN1CCc1ccccc1 (configuration not stated),-72.1*,1.4,2.3%,-0.6,15.1
O=C(CSc1nnc(-c2ccc(F)cc2)o1)N1CCCc2ccccc21,x,x,-23.6%,x,x
COc1ccc(-c2csc3nc(-c4ccc(F)cc4)oc(=O)c23)cc1OC,x,x,-17.4%,x,x
CCN(CCC(=O)Nc1cc(OC)cc(OC)c1)Cc1ccccc1,-27.2,-39.8*,3.9%,2.4,19.6
S=c1[nH]nc(C2CC2)n1Cc1ccco1,7.1,-0.3,-10.1%,-14.7,-322.7*
O=C1C=C(NCCO)C(=O)c2cnccc21,x,-17.1,x,x,x
CCC(Sc1nnc(-c2ccc(F)cc2)c(-c2ccc(F)cc2)n1)C(=O)NC1CCCC1 (configuration not stated),x,x,-14.3%,x,x
Cc1noc(C)c1S(=O)(=O)Nc1c(C)n(C)n(-c2ccccc2)c1=O,-25.9,1.8,-3.3%,-7.3,-79.0*
COc1ccc2cc(CCNC(=O)c3cc4ccccc4o3)c(=O)[nH]c2c1,-3.8,x,-22.0%,23.7,-80.1*
O=C(NCC(c1ccc2c(c1)OCO2)N1CCOCC1)c1cccc(Cl)c1 (configuration not stated),x,x,-0.3%,x,x
COc1ccc(OC)c(NC(=O)Cn2cnc3sc(C)c(S(=O)(=O)N4CCN(c5ccccc5OC)CC4)c3c2=O)c1,x,x,-27.3%,x,x
CCCn1ncc(CN2CCC(n3nccc3NC(=O)c3ccccc3Cl)CC2)c1C,u,x,2.2%,-0.4,-87.8*
COc1cc(OC)c(C(=O)/C=C/c2ccc(OCc3ccccc3)c(OC)c2)c(OC)c1,-11.9,-3.1,-16.4%,-5.8,19.4
Brc1ccc2ncnc(NCc3ccco3)c2c1,-2.0,-4.6,-26.8%,2.5,-2.2
CCCc1nn2c(=O)cc(COC(=O)c3cccc(NC(=O)CCc4ccccc4)c3)nc2s1,x,x,-16.5%,x,x
CCCc1cc(C(=O)Nc2c(C)nn(Cc3ccc(Cl)c(Cl)c3)c2C)no1,x,x,-27.0%,x,x
O=C(CSc1cn(CC(=O)N2CCCCC2)c2ccccc12)Nc1ccc(C(F)(F)F)cc1,x,x,3.9%,x,x
COC(=O)[C@H](CCSC)NC(=O)c1ccc(NC[C@@H](N)CS)cc1-c1ccccc1,x,2.1,x,x,x
Cc1cc(O)c(-c2cc(O)c(C)cc2O)cc1O,-30.7,-49.7*,-22.1%,5.7,-0.5
O=C(c1ccc([N+](=O)[O-])cc1)N1CCN(C(=O)C2CCCCC2)CC1,-71.1*,3.5,-8.6%,-21.8,0.3
CC(=O)N1CCCC1c1nc2ccccc2n1Cc1ccccc1 (configuration not stated),x,x,-31.1%,x,x
COc1ccc(CCNC(=O)c2cc3c(=O)[nH]c4ccc(C)cc4c3s2)cc1OC,x,x,-6.3%,x,x
CCCCCCCCc1nc(SC(C)C(=O)O)n[nH]1 (configuration not stated),-105.1*,4.3,-16.2%,16.6,-6.8
SMILES,KCNH2 3.1 block,Coupling enz,USP1-UAF1 inh,Giardia kill,KCNH2 WT inh
Oc1ccc(/C=N/N2CCCCC2)c(O)c1O,1.2,-53.0*,u,-2.0,-10.5
CCN(C(=O)c1ccc(NC(=O)C2CCCCC2C(=O)O)cc1)c1ccccc1 (configuration not stated),21.3,x,u,x,-16.6
Cc1ccc([C@H]2N[C@]3(CCCN(Cc4ccc(Cl)cc4)C3=O)[C@H]3C(=O)N(C)C(=O)[C@@H]23)cc1,5.7,x,u,x,-14.4
COc1ccc(N2CCN(CCCn3c(=S)[nH]c4ccccc4c3=O)CC2)cc1,-79.6*,0.5,-11.9%,-1.6,-118.0*
CCOc1ccc(S(=O)(=O)N2CCN(c3nc(-c4ccccc4)nc4ccccc34)CC2)cc1OCC,x,x,x,-3.9,x
C=CC(C1=CC(=O)C(OC)=C(OC)C1=O)c1ccccc1 (configuration not stated),x,-80.3*,x,x,x
O=S(=O)(Nc1cc(Sc2cccc3cccnc23)c(O)c2ccccc12)c1ccc(F)cc1,2.1,-53.5*,-22.6%,-98.1*,27.7
O=C(CSc1nc2ccccc2nc1Cc1ccc(F)cc1)Nc1ccc2c(c1)OCO2,x,x,-6.1%,x,x
